Measured values as given in PubChem BioAssay AID1456 (Vanderbilt High Throughput Screening Facility, 2008).
Hit rate of the full screen: of about 190,000 compounds, about 4,100 (2.2%) were called active. Many of the other results were omitted from the sample, so actives are more common in it than they were. Unmarked numbers belong to inactive results.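 How the source made its calls: active means thallium flux slope and its plate-corrected score both differing from the plate sample mean at a set confidence after two filtering rounds, in either direction; inactive means the rest.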

The compounds below were run against Solute carrier family 12 member 5 (Homo sapiens) (UniProt Q9H2X9) (assay: KCC2 cotransporter modulators, thallium flux, primary screen, cell-based, HEK293 KCC2, FluoZin-2 fluorescence, MLSMR (AID 1456;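 further: slope of fluorescence scaled to starting intensity during 10 to 20 s after thallium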)). Conditions: KCC2 cells, thallium flux FluoZin-2 fluorescence; at 10 µM.
Solute carrier family 12 member 5 (Homo sapiens), sequence (Q9H2X9 whole entry, looked up): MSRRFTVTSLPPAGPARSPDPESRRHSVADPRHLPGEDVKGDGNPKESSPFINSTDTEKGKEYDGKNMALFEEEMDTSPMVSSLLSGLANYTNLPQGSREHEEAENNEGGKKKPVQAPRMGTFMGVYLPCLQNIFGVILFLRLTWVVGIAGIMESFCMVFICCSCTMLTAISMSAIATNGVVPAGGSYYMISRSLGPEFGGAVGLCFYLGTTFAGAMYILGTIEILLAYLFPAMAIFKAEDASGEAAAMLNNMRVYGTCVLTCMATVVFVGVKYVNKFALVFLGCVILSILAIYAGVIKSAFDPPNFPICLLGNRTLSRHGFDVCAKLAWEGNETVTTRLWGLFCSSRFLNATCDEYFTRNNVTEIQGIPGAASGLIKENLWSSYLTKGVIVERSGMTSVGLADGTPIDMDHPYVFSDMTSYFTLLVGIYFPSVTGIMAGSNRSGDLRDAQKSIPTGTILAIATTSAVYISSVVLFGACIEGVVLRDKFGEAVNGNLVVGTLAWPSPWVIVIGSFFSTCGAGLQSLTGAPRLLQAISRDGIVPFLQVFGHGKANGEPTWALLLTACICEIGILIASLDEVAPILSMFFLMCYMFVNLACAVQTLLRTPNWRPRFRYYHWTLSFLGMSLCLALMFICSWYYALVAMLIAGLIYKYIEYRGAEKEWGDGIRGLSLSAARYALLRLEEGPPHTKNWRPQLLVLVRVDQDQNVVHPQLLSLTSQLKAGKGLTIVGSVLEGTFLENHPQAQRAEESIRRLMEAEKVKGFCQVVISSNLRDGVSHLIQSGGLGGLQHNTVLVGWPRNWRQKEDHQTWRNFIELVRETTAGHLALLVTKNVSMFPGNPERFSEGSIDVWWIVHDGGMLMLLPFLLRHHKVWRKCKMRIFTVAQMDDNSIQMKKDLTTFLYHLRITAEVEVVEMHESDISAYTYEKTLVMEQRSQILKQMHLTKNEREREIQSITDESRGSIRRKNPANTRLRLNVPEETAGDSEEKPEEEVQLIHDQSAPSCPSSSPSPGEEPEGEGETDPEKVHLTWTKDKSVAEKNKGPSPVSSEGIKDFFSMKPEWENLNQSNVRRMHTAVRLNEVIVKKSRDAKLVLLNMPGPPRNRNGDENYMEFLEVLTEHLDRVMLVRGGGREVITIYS

Structure (SMILES)	B-score of Tl+ flux slope (higher = more flux/activation; lower = inhibition)
c1cc2c(cc1[C@H]1OC[C@H]3[C@@H]1CO[C@@H]3c1ccc3c(c1)OCO3)OCO2	0.711
COc1cc(-n2c(=S)[nH]c3ccc(C)cc3c2=O)c(Cl)cc1Cl	69.6 (active)
CNC(=O)O/N=C(\N)Cc1csc2ccccc12	0.111
Cc1ccc(CN2CCCC(C(=O)c3ccc4c(c3)OCO4)C2)cc1C (stereo not given)	-0.421
CSc1ccc(C(=O)C2CCCN(Cc3ccn[nH]3)C2)cc1 (stereo not given)	0.628
COc1cccc(CN2CCCC(C(=O)c3ccccc3SC)C2)c1O (stereo not given)	-3.42
O=C(CSC1c2ccccc2-c2ccccc21)N/N=C/c1ccccc1	2.57 (active)
CCCCC(=O)N/N=C/c1c(O)n(-c2ccccc2)c(=O)[nH]c1=O	-0.272
CCC1(C)CC(CCNCc2ccc(N(C)C)cc2)(c2ccc(F)cc2)CCO1 (stereo not given)	1.55
COc1cc(OC)cc(C2(C#N)CCN(C)CC2)c1	-0.32
